According to PubChem BioAssay AID1159580 (chemical genetic matrix, 2015):
Several values for one entry are separate records, joined by “and”; a condition that tells them apart may be missing. Equal entries are not always repeated. Among all 5,500 compounds or so, about 2,000 (36%) were called active. Not shown: some 18% with an inconclusive outcome. No stated cut-off is given here; in the data, active means normalized growth mostly below about 0.91 (no sharp cut-off); inconclusive means no clear call, values can overlap the other calls; inactive means mostly above about 0.92. The list shows a part of the results.

Test: chemical genetic growth profiling, strain panel (AID 1159580);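 further: tested at 20 µM; growth read once vehicle control cultures reached saturation at 30 °C; 1 = growth at the plate median or of vehicle wells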
Details: S. cerevisiae deletion strains, growth OD

Measured: normalized growth

C/C=C(/C(=C/C)c1ccc(O)cc1)c1ccc(O)cc1
active: locus YAL026C, strain drs2, stronger effect = lower value 0.9 | locus YCL029C, strain bik1, stronger effect = lower value 0.823 | locus YDL074C, strain BRE1, stronger effect = lower value 0.492 | locus YDL101C, strain DUN1, stronger effect = lower value 0.869 | locus YDL185W, strain tfp1, stronger effect = lower value 0.844 | locus YDL192W, strain arf1, stronger effect = lower value 0.567 | locus YDR101C, strain arx1, stronger effect = lower value 0.846 | locus YDR137W, strain rgp1, stronger effect = lower value 0.757 | locus YDR162C, strain NBP2, stronger effect = lower value 0.561 | locus YDR318W, strain mcm21, stronger effect = lower value 0.789 | locus YDR388W, stronger effect = lower value 0.589 | locus YDR502C, strain sam2, stronger effect = lower value 0.821 | locus YEL061C, strain CIN8, stronger effect = lower value 0.899 | locus YER155C, strain BEM2, stronger effect = lower value 0.624 | locus YGL078C, strain dbp3, stronger effect = lower value 0.87 | locus YGL086W, strain mad1, stronger effect = lower value 0.832 | locus YGL248W, strain PDE1, stronger effect = lower value 0.81 | locus YGR135W, strain pre9, stronger effect = lower value 0.836 | locus YGR229C, strain SMI1, stronger effect = lower value 0.504 | locus YGR252W, strain gcn5, stronger effect = lower value 0.682 | locus YHR079C, strain IRE1 (second series), stronger effect = lower value 0.802 | locus YHR129C, strain ARP1, stronger effect = lower value 0.841 | locus YHR200W, strain rpn10, stronger effect = lower value 0.845 | locus YIL125W, strain kgd1, stronger effect = lower value 0.858 | locus YJL187C, strain SWE1 (second series), stronger effect = lower value 0.814
0.497 (active) and 0.978 (inactive): locus YJL095W, strain BCK1, stronger effect = lower value
inactive: locus YAL021C, strain ccr4, stronger effect = lower value 1.02 | locus YAL030W, strain snc1, stronger effect = lower value 0.978 | locus YBL061C, strain skt5, stronger effect = lower value 0.974 | locus YBR009C, strain hhf1, stronger effect = lower value 0.929 | locus YBR021W, strain FUR4, stronger effect = lower value 0.907 | locus YBR023C, strain chs3, stronger effect = lower value 0.968 | locus YBR171W, strain sec66, stronger effect = lower value 0.94 | locus YBR229C, strain ROT2, stronger effect = lower value 0.995 | locus YBR231C, strain swc5, stronger effect = lower value 1 | locus YBR279W, strain paf1, stronger effect = lower value 0.971 | locus YCL011C, strain gbp2, stronger effect = lower value 0.968 | locus YCL016C, strain dcc1, stronger effect = lower value 0.997 | locus YCL069W, strain vba3, stronger effect = lower value 0.953 | locus YCR088W, strain abp1, stronger effect = lower value 0.989 | locus YDL005C, strain med2, stronger effect = lower value 0.992 | locus YDL035C, strain GPR1, stronger effect = lower value 0.892 | locus YDL040C, strain nat1, stronger effect = lower value 0.979 | locus YDR001C, strain nth1, stronger effect = lower value 0.962 | locus YDR069C, strain doa4, stronger effect = lower value 0.974 | locus YDR159W, strain sac3, stronger effect = lower value 0.923 | locus YDR195W, strain ref2 0.989 | locus YDR297W, strain sur2, stronger effect = lower value 0.952 | locus YDR334W, strain swr1, stronger effect = lower value 0.968 | locus YDR335W, strain msn5, stronger effect = lower value 0.943 | locus YDR392W, strain spt3, stronger effect = lower value 0.905 | locus YEL003W, strain gim4, stronger effect = lower value 0.949 | locus YEL037C, strain rad23, stronger effect = lower value 0.989 | locus YEL061C, strain CIN8 (second series), stronger effect = lower value 0.973 | locus YER015W, strain faa2, stronger effect = lower value 0.953 | locus YER016W, strain bim1, stronger effect = lower value 0.986 | locus YER110C, stronger effect = lower value 0.982 | locus YER111C, strain swi4, stronger effect = lower value 0.993 | locus YER155C, strain BEM2 (second series), stronger effect = lower value 0.959 | locus YER167W, strain BCK2, stronger effect = lower value 0.904 | locus YFR010W, strain ubp6, stronger effect = lower value 0.982 | locus YGL167C, strain pmr1, stronger effect = lower value 0.978 | locus YGL173C, strain kem1, stronger effect = lower value 0.927 | locus YGL227W, strain vid30, stronger effect = lower value 0.985 | locus YGL240W, strain doc1, stronger effect = lower value 0.945 | locus YGL253W, strain hxk2, stronger effect = lower value 0.971 | locus YHR013C, strain ard1, stronger effect = lower value 1.15 | locus YHR027C, strain rpn1, stronger effect = lower value 0.979 | locus YHR079C, strain IRE1, stronger effect = lower value 0.982 | locus YHR094C, strain hxt1, stronger effect = lower value 0.968 | locus YHR142W, strain chs7, stronger effect = lower value 0.943 | locus YIL066C, strain RNR3, stronger effect = lower value 0.9 | locus YIL073C, strain SPO22, stronger effect = lower value 0.976 | locus YIR030C, strain dcg1, stronger effect = lower value 0.958 | locus YJL092W, strain hpr5, stronger effect = lower value 0.971 | locus YJL095W, strain BCK1 (second series), stronger effect = lower value 0.944 | locus YJL115W, strain asf1, stronger effect = lower value 0.984 | locus YJL129C, strain trk1, stronger effect = lower value 0.9 | locus YJL134W, strain LCB3, stronger effect = lower value 0.998 | locus YJL154C, strain vps35, stronger effect = lower value 0.969 | locus YJL164C, strain tpk1, stronger effect = lower value 0.972 | locus YJL166W, strain qcr8, stronger effect = lower value 0.915 | locus YJL168C, strain set2, stronger effect = lower value 0.979 | locus YJR043C, strain POL32, stronger effect = lower value 0.971 | locus YJR066W, strain TOR1, stronger effect = lower value 0.931
0.691 (active) and 0.969 (inactive): locus YHR030C, strain SLT2, stronger effect = lower value
